According to PubChem BioAssay AID1159580 (chemical genetic matrix, 2015):
Out of some 5,500 compounds screened, about 2,000 (36%) were called active. Inconclusive results (about 18%) are left out. Rule as the data show it: active = normalized growth mostly below about 0.91 (no sharp cut-off); inconclusive = no clear call, values can overlap the other calls; inactive = mostly above about 0.92. Some of the results follow.

Assay: chemical genetic growth profiling, strain panel (AID 1159580);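 also: tested at 20 µM; growth read once vehicle control cultures reached saturation at 30 °C; 1 = growth at the plate median or of vehicle wells; lower values mean less growth of the strain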
Details: growth OD

Measured: normalized growth

CC1(C)S[C@@H]2[C@H](NC(=O)Cc3ccccc3)C(=O)N2[C@H]1C(=O)O
inactive: S. cerevisiae deletion strains, locus YJR066W, strain TOR1, active compounds read low 0.941 | S. cerevisiae deletion strains, locus YKL009W, strain mrt4, active compounds read low 1 | S. cerevisiae deletion strains, locus YKL068W, active compounds read low 1 | S. cerevisiae deletion strains, locus YKL085W, strain MDH1 (second series), active compounds read low 1 | S. cerevisiae deletion strains, locus YKL085W, strain MDH1, active compounds read low 1 | S. cerevisiae deletion strains, locus YKL160W, strain elf1, active compounds read low 1.01 | S. cerevisiae deletion strains, locus YKL190W, strain CNB1, active compounds read low 1.01 | S. cerevisiae deletion strains, locus YKR001C, strain vps1, active compounds read low 1.01 | S. cerevisiae deletion strains, locus YKR026C, strain gcn3, active compounds read low 1.03 | S. cerevisiae deletion strains, locus YKR091W, strain srl3, active compounds read low 1.01 | S. cerevisiae deletion strains, locus YLL001W, strain dnm1, active compounds read low 1.03 | S. cerevisiae deletion strains, locus YLL026W, active compounds read low 1.02 | S. cerevisiae deletion strains, locus YLL041C, strain sdh2, active compounds read low 1.01 | S. cerevisiae deletion strains, locus YLR027C, strain aat2, active compounds read low 1.03 | S. cerevisiae deletion strains, locus YLR039C, strain RIC1, active compounds read low 1.04 | S. cerevisiae deletion strains, locus YLR058C, strain SHM2, active compounds read low 1 | S. cerevisiae deletion strains, locus YLR102C, strain apc9, active compounds read low 1.02 | S. cerevisiae deletion strains, locus YLR113W, strain HOG1, active compounds read low 0.986 | S. cerevisiae deletion strains, locus YLR221C, strain rsa3, active compounds read low 1.03 | S. cerevisiae deletion strains, locus YLR258W, strain gsy2, active compounds read low 1.03 | S. cerevisiae deletion strains, locus YLR262C, strain YPT6 (second series), active compounds read low 1 | S. cerevisiae deletion strains, locus YLR262C, strain YPT6, active compounds read low 1.02 | S. cerevisiae deletion strains, locus YLR268W, strain sec22, active compounds read low 1.02 | S. cerevisiae deletion strains, locus YLR320W, strain mms22, active compounds read low 1.04 | S. cerevisiae deletion strains, locus YLR330W, strain CHS5, active compounds read low 1 | S. cerevisiae deletion strains, locus YLR342W, strain FKS1 (second series), active compounds read low 1.01 | S. cerevisiae deletion strains, locus YLR342W, strain FKS1, active compounds read low 1.03 | S. cerevisiae deletion strains, locus YLR357W, strain rsc2, active compounds read low 1.03 | S. cerevisiae deletion strains, locus YLR370C, strain arc18, active compounds read low 1.03 | S. cerevisiae deletion strains, locus YLR371W, strain rom2, active compounds read low 1.02 | S. cerevisiae deletion strains, locus YLR384C, strain iki3, active compounds read low 1.03 | S. cerevisiae deletion strains, locus YLR418C, strain cdc73, active compounds read low 1.03 | S. cerevisiae deletion strains, locus YML016C, strain PPZ1, active compounds read low 1.01 | S. cerevisiae deletion strains, locus YML032C, strain rad52, active compounds read low 1.02 | S. cerevisiae deletion strains, locus YML120C, strain ndi1, active compounds read low 1.04 | S. cerevisiae deletion strains, locus YML124C, strain tub3, active compounds read low 1.02 | S. cerevisiae deletion strains, locus YMR058W, strain fet3, active compounds read low 1.01 | S. cerevisiae deletion strains, locus YMR078C, strain ctf18, active compounds read low 1.03 | S. cerevisiae deletion strains, locus YMR125W, strain sto1, active compounds read low 1.06 | S. cerevisiae deletion strains, locus YMR129W, active compounds read low 1.03 | S. cerevisiae deletion strains, locus YMR205C, strain PFK2, active compounds read low 1.03 | S. cerevisiae deletion strains, locus YMR223W, strain ubp8, active compounds read low 1.02 | S. cerevisiae deletion strains, locus YMR231W, strain pep5, active compounds read low 1.03 | S. cerevisiae deletion strains, locus YMR263W, strain SAP30, active compounds read low 1 | S. cerevisiae deletion strains, locus YMR307W, strain GAS1, active compounds read low 1.01 | S. cerevisiae deletion strains, locus YNL067W, strain RPL9B, active compounds read low 1 | S. cerevisiae deletion strains, locus YNL071W, strain lat1, active compounds read low 1.02 | S. cerevisiae deletion strains, locus YNL128W, strain TEP1, active compounds read low 1.01 | S. cerevisiae deletion strains, locus YNL183C, strain NPR1, active compounds read low 0.944 | S. cerevisiae deletion strains, locus YNL209W, strain ssb2, active compounds read low 1.02 | S. cerevisiae deletion strains, locus YNL233W, strain BNI4, active compounds read low 0.999 | S. cerevisiae deletion strains, locus YNL248C, strain rpa49, active compounds read low 1.03 | S. cerevisiae deletion strains, locus YNL250W, strain rad50, active compounds read low 1.02 | S. cerevisiae deletion strains, locus YNL271C, strain bni1, active compounds read low 1.02 | S. cerevisiae deletion strains, locus YNL298W, strain CLA4, active compounds read low 1.01 | S. cerevisiae deletion strains, locus YNL307C, strain MCK1, active compounds read low 1.03 | S. cerevisiae deletion strains, locus YNL322C, strain KRE1 (second series), active compounds read low 1.04 | S. cerevisiae deletion strains, locus YNR049C, strain mso1, active compounds read low 1.01 | S. cerevisiae deletion strains, locus YNR052C, strain pop2, active compounds read low 1.02 | S. cerevisiae deletion strains, locus YOL006C, strain TOP1, active compounds read low 1.02 | S. cerevisiae deletion strains, locus YOL012C, strain htz1 1.12 | S. cerevisiae deletion strains, locus YOL147C, strain pex11, active compounds read low 1.02 | S. cerevisiae deletion strains, locus YOR001W, strain rrp6, active compounds read low 1.04 | S. cerevisiae deletion strains, locus YOR061W, strain CKA2, active compounds read low 1.01 | S. cerevisiae deletion strains, locus YOR069W, strain VPS5, active compounds read low 0.998 | S. cerevisiae deletion strains, locus YOR070C, strain gyp1, active compounds read low 1.03 | S. cerevisiae deletion strains, locus YOR080W, strain dia2, active compounds read low 1.02 | S. cerevisiae deletion strains, locus YOR083W, strain WHI5, active compounds read low 0.987 | S. cerevisiae deletion strains, locus YOR106W, strain vam3, active compounds read low 1.03 | S. cerevisiae deletion strains, locus YOR136W, strain idh2, active compounds read low 1.02 | S. cerevisiae deletion strains, locus YOR144C, strain elg1, active compounds read low 1.02 | S. cerevisiae deletion strains, locus YOR184W, strain ser1, active compounds read low 1.06 | S. cerevisiae deletion strains, locus YOR231W, strain MKK1, active compounds read low 0.994 | S. cerevisiae deletion strains, locus YOR265W, strain rbl2, active compounds read low 1.01 | S. cerevisiae deletion strains, locus YOR270C, strain vph1, active compounds read low 1.13 | S. cerevisiae deletion strains, locus YOR290C, strain snf2, active compounds read low 1.03 | S. cerevisiae deletion strains, locus YOR316C, strain cot1, active compounds read low 1.02 | S. cerevisiae deletion strains, locus YPL051W, strain arl3, active compounds read low 1.03 | S. cerevisiae deletion strains, locus YPL055C, strain LGE1, active compounds read low 1.01 | S. cerevisiae deletion strains, locus YPL078C, strain atp4, active compounds read low 1.03 | S. cerevisiae deletion strains, locus YPL106C, strain sse1, active compounds read low 1.02 | S. cerevisiae deletion strains, locus YPL240C, strain hsp82, active compounds read low 1.02 | S. cerevisiae deletion strains, locus YPL256C, strain CLN2, active compounds read low 0.966 | S. cerevisiae deletion strains, locus YPR119W, strain clb2, active compounds read low 1.03 | S. cerevisiae deletion strains, locus YPR141C, strain kar3, active compounds read low 1.01 | S. cerevisiae deletion strains, locus YPR163C, strain tif3, active compounds read low 1.03 | S. cerevisiae deletion strains, locus YPR167C, strain met16, active compounds read low 1.02 | S. cerevisiae deletion strains, strain wtn01, active compounds read low 1.01 | S. cerevisiae strains, strain wild type, active compounds read low 1
